# Test results taken from publication PMC4336329 (PLoS ONE, 2015).
# About 14,000 (4.5%) of roughly 310,000 compounds showed an effect of 50% or more. The effect is printed as a negative number. Shown is part of a subset that was picked to be rich in strong results.
# Target: human ether-à-go-go-related gene (hERG) potassium channel (human, UniProt Q12809)
# Test: primary screen, population patch clamp on CHO cells stably expressing hERG; higher = less effect of the substance
# 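Note: peak tail current of the secondary pulse compared with the same well before compound.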
# Sequence of human ether-à-go-go-related gene (hERG) potassium channel (Q12809 whole entry, looked up): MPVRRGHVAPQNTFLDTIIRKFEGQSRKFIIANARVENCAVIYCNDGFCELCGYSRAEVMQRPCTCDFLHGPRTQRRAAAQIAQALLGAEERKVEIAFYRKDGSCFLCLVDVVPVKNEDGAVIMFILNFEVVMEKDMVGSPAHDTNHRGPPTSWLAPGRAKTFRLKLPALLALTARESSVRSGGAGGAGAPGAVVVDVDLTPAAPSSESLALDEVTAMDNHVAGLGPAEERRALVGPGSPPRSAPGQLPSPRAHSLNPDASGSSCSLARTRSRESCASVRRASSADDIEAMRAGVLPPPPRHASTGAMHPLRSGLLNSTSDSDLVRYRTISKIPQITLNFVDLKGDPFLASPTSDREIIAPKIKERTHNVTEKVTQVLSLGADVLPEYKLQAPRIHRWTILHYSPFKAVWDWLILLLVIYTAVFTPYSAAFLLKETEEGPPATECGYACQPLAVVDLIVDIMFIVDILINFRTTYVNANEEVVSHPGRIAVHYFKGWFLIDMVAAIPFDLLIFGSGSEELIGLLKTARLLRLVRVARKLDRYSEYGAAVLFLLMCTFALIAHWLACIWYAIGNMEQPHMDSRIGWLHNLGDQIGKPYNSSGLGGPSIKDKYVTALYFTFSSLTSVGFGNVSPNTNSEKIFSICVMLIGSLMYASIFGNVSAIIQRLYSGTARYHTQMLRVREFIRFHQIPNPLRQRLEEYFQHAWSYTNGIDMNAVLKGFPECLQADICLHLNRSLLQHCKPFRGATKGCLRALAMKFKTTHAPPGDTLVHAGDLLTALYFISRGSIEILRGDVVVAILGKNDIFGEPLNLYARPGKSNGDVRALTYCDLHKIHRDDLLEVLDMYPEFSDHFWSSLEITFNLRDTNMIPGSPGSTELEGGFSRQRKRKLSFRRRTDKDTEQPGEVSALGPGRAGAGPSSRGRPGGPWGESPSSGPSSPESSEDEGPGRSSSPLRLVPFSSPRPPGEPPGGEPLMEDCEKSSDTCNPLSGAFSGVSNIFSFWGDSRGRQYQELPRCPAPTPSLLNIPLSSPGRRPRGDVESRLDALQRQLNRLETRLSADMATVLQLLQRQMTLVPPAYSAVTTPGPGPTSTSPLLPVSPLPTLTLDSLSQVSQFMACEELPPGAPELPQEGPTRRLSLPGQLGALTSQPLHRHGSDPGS
row,SMILES,"hERG current change (%, negative = inhibition) at 10uM [%]"
1,CC1CCCC(C)N1C(=O)COC(=O)c1c[nH]c2ccccc12 (stereo not shown),-5.3
2,O=C(CCS(=O)(=O)c1ccc(Cl)cc1)Nc1ccc(N2CCOCC2)cc1,-6.95
3,COc1cc(CNc2ccc3[nH]c(=O)[nH]c3c2)cc(Cl)c1OCC(=O)NC(C)(C)C,4.56
4,COC(=O)c1ccc(NC(=O)CCN2CCN(Cc3ccccc3)CC2)cc1,-58.6
5,O=C(NC(CC(=O)N1CCN(c2ccccc2O)CC1)c1ccccc1)c1ccccc1Cl (stereo not shown),-70.6
6,CC1CCc2nc(NC(=O)CN3CCN(c4ccccc4)CC3)sc2C1 (stereo not shown),-6.29
7,O=C(COC(=O)CCSc1ccccc1Cl)NCc1ccco1,6.44
8,Cc1cc2nc(C)n(CCCNC(=O)Nc3ccc(F)cc3)c2cc1C,-49.9
9,CCOC(=O)Cn1c(=O)c2c(nc3n2CCCCN3c2ccc(C)cc2)n(C)c1=O,-19.5
10,Cc1ccccc1C(=O)Nc1ccnn1C1CCN(CCCc2ccccc2)CC1,-78.4
11,O=C(/C=C/c1ccc(Cl)cc1)NC1CCS(=O)(=O)C1 (stereo not shown),-58.7
12,COc1ccc(COC(=O)C2CC(=O)N(Cc3ccccc3)C2)cc1 (stereo not shown),-34.1
13,Cc1ccccc1C(=O)Nc1ccccc1N1CCN(C(=O)c2ccccc2)CC1,-74
14,COC(=O)c1cc(NC(=O)c2c(C)noc2C)ccc1N1CCOCC1,17.6
15,Cc1ccc(C(=O)O/N=C(\N)Cc2ccc([N+](=O)[O-])cc2)c(Cl)c1,-46.3
16,COc1cccc(-c2ccc(NC(=O)C3CCCN(Cc4cc(C)[nH]n4)C3)cc2)c1 (stereo not shown),-36.5
17,COc1cccc(NC(=O)c2nnn(CC(=O)Nc3cc(C)cc(C)c3)c2N)c1,13.5
18,O=C(CSc1nnc(Cc2ccccc2)o1)Nc1ccc2c(c1)OCO2,10.5
19,Cc1ccc(/C=C2\OC(=O)c3ccccc32)cc1,14.9
20,Cc1ccc2c(Cl)cc(Cl)c(OCc3c(C)noc3C)c2n1,8.92
21,CCOc1cccc(C=NCCc2ccc(OC)c(OC)c2)c1O,12.4
22,O=C(Nc1nnc(-c2ccncc2)o1)c1ccc2ccccc2c1,-3.08

row,SMILES,"hERG current change (%, negative = inhibition) at 10uM [%]"
1,COc1ccccc1N1CCN(c2ncnc3c2oc2ccccc23)CC1,6.73
2,O=C(Nc1ccc(F)cc1F)N1CCN(CCc2ccccc2)CC1,-15.6
3,CC(C)CN1CCC(=O)N(CCOc2ccccc2)CC1,13.1
4,COc1ccc(Br)cc1CN(C)CC(O)COc1ccc(Br)cc1 (stereo not shown),-74.6
5,CCOc1cc(OCC)nc(S(C)(=O)=O)n1,-0.891
6,CCCCCCCNC(=O)C1(CC2CC(c3ccccc3)=NO2)CCNCC1 (stereo not shown),-58.8
7,COC(=O)c1c(NC(=O)c2cccnc2Cl)sc(C(=O)N(C)C)c1C,-6.44
8,N/C(Cc1ccccc1Sc1ccccc1)=N\O.O=C(O)/C=C\C(=O)O,-22.2
9,O=C(NCC(=O)N1CCN(C(=O)c2ccco2)CC1)c1ccc(Cl)cc1,-34.1
10,COc1ccc(-n2c3c(cc(C(=O)NCc4ccco4)c2=O)C(=O)CC(C)(C)C3)cc1,-56.6
11,COCCn1nnnc1CN(CCc1ccccc1)Cc1cc2cc(OC)ccc2[nH]c1=O,-47.8
12,CCCC/C=C1\CCc2c([nH]c3ccccc23)C1=O,10.1
13,Cc1ccc(S(=O)(=O)N2CC(=O)NC(=O)C2)cc1,6.07
14,COc1ccc2cc(CN(Cc3cccs3)Cc3nnnn3Cc3ccccc3)c(=O)[nH]c2c1,-11.3
15,COc1ccc(/C=C/C(=O)N2CCN(C)CC2)cc1OC,6.7
16,c1ccc2c(c1)CCCC2NC1=NCCC1 (stereo not shown),-2.53
17,O=C(OCc1nnc(-c2cccs2)o1)c1cccnc1Cl,4.2
18,COc1cc(/C=C(\C#N)c2nn(CCO)c(N)c2C#N)cc(OC)c1OC,12.5
19,Cc1c(NC(=O)COC(=O)c2cc(-c3ccc(-c4ccccc4)cc3)nc3ccccc23)c(=O)n(-c2ccccc2)n1C,28.4
20,Cc1ccc(Nc2c3c(nc4ccccc24)CCC3)cc1.Cl,-78.8
21,CC(C)c1ccc(Nc2nnc(SCC(=O)c3nnc(-c4ccccc4)o3)s2)cc1,22.2
22,COc1ccc(NC(=O)c2ccc(-c3csc(C)n3)cc2)cc1,18.5

row,SMILES,"hERG current change (%, negative = inhibition) at 10uM [%]"
1,Cc1cc(C)nc(N(C#N)Cc2ccccc2C)n1,-51.4
2,O=S(=O)(Nc1ccc(Cl)cc1)c1ccc2c(c1)CCO2,-3.21
3,Cc1nc2ccccc2n1Cc1ccccc1,15.8
4,O=C(C1CCCN1S(=O)(=O)c1cccc2cccnc12)N1CCN(c2ccccc2)CC1 (stereo not shown),-45
5,COc1ccc2c(c1)CC/C(=C/c1ccco1)C2=O,10.7
6,COc1ccc(C2=Nc3ccc(C)cc3C(c3ccccc3)N2CC(=O)NN)cc1 (stereo not shown),-23.2
7,N#CCSc1nnc(COc2ccc3ccccc3c2)o1,-5.89
8,COc1cc(C(CCN2CCCCC2)c2c(OC)cc(OC)c3c(-c4ccccc4)cc(=O)oc23)cc(OC)c1OC (stereo not shown),-67
9,COc1ccc(CCN(C(=O)c2ccc(F)cc2)C2=CC3CCC(C2)N3C)cc1OC.Cl (stereo not shown),-46.6
10,CCCCNC(=O)c1ccc(N2CCOCC2)c(NS(=O)(=O)c2ccc(OC)cc2)c1,-40.4
11,OCC1(Cc2ccccc2C(F)(F)F)CCN(Cc2cccc3cnccc23)CC1,-11
12,COc1ccc(/C=C/C(=O)Nc2cc(S(=O)(=O)N3CCCCC3)ccc2N2CCCCC2)cc1OC,4.11
13,Cn1cccc1/C=N\NC(=O)C1COc2ccc(C(C)(C)C)cc2O1 (stereo not shown),-3.42
14,CCOC(=O)c1oc2ccccc2c1NC(=O)CN1CCOCC1,6.54
15,COc1ccc(C(=O)N/C(=C\c2ccc(OC)c(OC)c2)C(=O)N2CCCCC2)cc1,6.11
16,COc1ccc(C(=O)N2CCN(c3ncccn3)CC2)cc1S(=O)(=O)N1CCOCC1,6.96
17,c1ccc(N2CCN(c3nnc(Cc4cccnc4)c4ccccc34)CC2)nc1,-50.1
18,COc1ccc2[nH]c(=O)c(CN(C(=O)C(C)C)c3ccccc3OC)cc2c1,-2.54
19,COc1ccc(S(=O)(=O)N2CCCCC2)cc1NC(=O)c1cccs1,32.3
20,Cc1cc(C(=O)N2CCOCC2)ccc1[N+](=O)[O-],9.19
21,Cc1noc(C)c1COc1cccc(C(=O)NCc2ccccc2Cl)c1,-11.3
22,CCOc1ccc(N2CC(C(=O)N3CCc4ccccc4C3)CC2=O)cc1 (stereo not shown),-75

row,SMILES,"hERG current change (%, negative = inhibition) at 10uM [%]"
1,CCc1ccc(N2CC(C(=O)N3CCN(c4ccccn4)CC3)CC2=O)cc1 (stereo not shown),-24.3
2,O=C(NCCc1c[nH]c2ccccc12)/C(=C/c1cccnc1)NC(=O)c1ccccc1,-14.3
3,CCCc1cc(=O)n2nc(N3CCC(C(=O)NCc4ccco4)CC3)sc2n1,-44.4
4,CCN(CC)Cc1ccccc1Sc1ccccc1.O=C(O)/C=C\C(=O)O,-53.3
5,CCCC(=O)N1CCCC(C(=O)c2cccc(OC(C)C)c2)C1 (stereo not shown),3.64
6,CC(C)(CO)Nc1ccc([N+](=O)[O-])cc1[N+](=O)[O-],-8.26
7,CCN1CCN(C(=O)Nc2cc(Cl)ccc2OC)CC1,2.98
8,COC(=O)c1ccccc1NC(=O)c1nc2nc(C)cc(C(F)F)n2n1,-5.65
9,CC1CN(S(=O)(=O)c2cccs2)CC(C)O1 (stereo not shown),-3.7
10,O=c1oc2cc(Br)ccc2n1Cc1ccccc1,18.6
11,O=C(N/C(=C/c1ccc(Cl)cc1)C(=O)N1CCCC1)c1ccccc1,-8.81
12,Cc1cc(Br)ccc1NC(=O)CNC(=O)Cc1ccc(S(=O)(=O)N2CCOCC2)s1,-33.8
13,COCCN1C(=O)c2cc(C(=O)Nc3cccc(F)c3)ccc2C1Nc1cccc(F)c1 (stereo not shown),7.71
14,COc1cc(Cl)ccc1NC(=O)COc1ccccc1C(=O)NN,-15.4
15,Cc1c(Cl)cccc1NC(=O)Nc1ccn(C)n1,5.52
16,O=[N+]([O-])c1cc(/C=N/O)ccc1Sc1ccccc1,13.7
17,CCOc1cc(N2CCOCC2)c(OCC)cc1NC(=O)CN1C(=O)NC2(CCc3ccccc32)C1=O (stereo not shown),-44.5
18,C=CCN(CC=C)C(=S)Nc1ccc(OC)c(OC)c1,10.3
19,COc1ccc(/C=N/NC(=O)c2cccc(NC(=O)c3ccccc3Cl)c2)cc1OC,-3.89
